Drawing on PubChem BioAssay (EPA / NIEHS), this text covers outcome and AC50 for 40 molecules.

The source made the active and inactive calls. How the source made its calls: active means hit-call score of the fitted dose curve at least 0.9, where 1 is the maximum; inactive means score below 0.9.

Sequence of Fatty acid synthase (Homo sapiens) (P49327 whole entry, looked up): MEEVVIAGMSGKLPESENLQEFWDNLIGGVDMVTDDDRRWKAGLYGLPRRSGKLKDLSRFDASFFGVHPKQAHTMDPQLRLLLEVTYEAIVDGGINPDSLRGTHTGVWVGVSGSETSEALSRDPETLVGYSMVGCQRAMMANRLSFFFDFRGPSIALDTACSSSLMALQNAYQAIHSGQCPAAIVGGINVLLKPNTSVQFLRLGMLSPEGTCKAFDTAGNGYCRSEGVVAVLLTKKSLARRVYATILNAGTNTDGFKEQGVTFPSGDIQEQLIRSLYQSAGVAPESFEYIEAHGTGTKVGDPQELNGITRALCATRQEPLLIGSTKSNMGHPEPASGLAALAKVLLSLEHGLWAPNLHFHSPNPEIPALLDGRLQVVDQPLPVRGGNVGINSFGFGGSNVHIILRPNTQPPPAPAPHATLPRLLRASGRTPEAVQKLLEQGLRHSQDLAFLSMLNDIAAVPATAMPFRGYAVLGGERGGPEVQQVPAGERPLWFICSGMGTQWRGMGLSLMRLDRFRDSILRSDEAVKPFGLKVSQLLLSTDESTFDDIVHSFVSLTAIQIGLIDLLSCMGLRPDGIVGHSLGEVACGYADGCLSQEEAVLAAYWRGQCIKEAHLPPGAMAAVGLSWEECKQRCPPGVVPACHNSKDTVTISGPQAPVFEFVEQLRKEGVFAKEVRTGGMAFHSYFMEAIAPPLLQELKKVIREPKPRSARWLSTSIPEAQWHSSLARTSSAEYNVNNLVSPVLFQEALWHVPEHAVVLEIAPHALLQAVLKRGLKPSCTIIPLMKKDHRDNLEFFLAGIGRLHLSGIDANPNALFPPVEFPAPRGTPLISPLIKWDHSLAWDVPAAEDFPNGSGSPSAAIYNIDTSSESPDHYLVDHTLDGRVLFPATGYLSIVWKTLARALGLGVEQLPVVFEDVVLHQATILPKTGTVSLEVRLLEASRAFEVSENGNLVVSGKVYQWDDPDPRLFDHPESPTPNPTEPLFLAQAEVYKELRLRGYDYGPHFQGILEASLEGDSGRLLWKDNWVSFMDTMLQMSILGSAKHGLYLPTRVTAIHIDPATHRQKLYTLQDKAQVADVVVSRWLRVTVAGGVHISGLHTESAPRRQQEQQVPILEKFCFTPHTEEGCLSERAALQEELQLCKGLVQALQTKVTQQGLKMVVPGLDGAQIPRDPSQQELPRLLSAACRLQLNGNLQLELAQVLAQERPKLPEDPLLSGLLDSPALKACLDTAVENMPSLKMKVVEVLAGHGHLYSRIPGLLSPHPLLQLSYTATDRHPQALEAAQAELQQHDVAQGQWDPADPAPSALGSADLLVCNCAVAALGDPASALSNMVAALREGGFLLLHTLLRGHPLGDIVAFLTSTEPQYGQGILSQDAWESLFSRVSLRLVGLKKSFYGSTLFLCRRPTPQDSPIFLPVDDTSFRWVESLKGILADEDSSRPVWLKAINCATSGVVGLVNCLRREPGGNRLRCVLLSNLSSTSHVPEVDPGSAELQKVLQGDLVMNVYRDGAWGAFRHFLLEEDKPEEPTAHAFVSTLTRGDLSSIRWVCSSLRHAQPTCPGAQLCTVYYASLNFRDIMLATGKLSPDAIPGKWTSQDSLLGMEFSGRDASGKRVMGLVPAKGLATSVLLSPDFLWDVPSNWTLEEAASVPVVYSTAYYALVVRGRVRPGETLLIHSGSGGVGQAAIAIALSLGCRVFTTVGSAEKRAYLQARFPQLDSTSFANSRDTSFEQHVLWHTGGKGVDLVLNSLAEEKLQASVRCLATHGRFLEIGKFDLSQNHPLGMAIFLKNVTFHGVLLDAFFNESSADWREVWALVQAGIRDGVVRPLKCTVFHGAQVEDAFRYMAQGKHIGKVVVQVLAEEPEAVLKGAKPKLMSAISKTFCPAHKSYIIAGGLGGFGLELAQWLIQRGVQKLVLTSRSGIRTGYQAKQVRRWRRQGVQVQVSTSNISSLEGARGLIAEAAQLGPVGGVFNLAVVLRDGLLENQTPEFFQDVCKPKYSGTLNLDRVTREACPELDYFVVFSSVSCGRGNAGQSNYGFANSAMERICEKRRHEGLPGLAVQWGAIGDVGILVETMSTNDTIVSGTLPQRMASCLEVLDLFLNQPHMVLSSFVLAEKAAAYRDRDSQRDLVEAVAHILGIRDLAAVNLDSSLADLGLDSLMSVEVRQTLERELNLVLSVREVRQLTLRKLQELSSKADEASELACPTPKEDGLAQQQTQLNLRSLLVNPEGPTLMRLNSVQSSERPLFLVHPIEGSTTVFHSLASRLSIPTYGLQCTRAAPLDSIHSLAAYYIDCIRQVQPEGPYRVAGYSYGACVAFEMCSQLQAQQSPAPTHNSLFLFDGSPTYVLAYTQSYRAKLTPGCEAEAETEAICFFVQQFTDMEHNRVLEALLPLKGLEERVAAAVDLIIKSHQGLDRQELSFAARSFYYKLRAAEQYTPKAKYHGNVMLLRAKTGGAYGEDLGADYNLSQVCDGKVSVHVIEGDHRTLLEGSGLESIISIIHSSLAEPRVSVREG

Read-out in the experiment: Fatty acid synthase (Homo sapiens) (UniProt P49327)
Description: LTEA_HepaRG_FASN: Life Technologies and Expression Analysis (LTEA) Assay for Fatty Acid Synthase (FASN) using HepaRG (AID 2283448). As to conditions: mRNA level, 48 h; actives raise or lower the signal. The method, then:
LTEA_HepaRG is a cell based, multiplexed-readout assay that uses HepaRG, a human liver cell line, with measurements taken at 48 hours after chemical dosing on a 96-well plate.LTEA_HepaRG_FASN is one of 102 assay component(s) measured in the LTEA HepaRG cell culture assay. It is a marker of Steatosis.Data from the assay component LTEA_HepaRG_FASN was analyzed into 1 endpoint. This assay endpoint, LTEA_HepaRG_FASN, was analyzed with bidirectional fitting relative to DMSO as the negative control and baseline of activity. Using a type of inducible reporter, measures of mRNA induction for gain or loss-of-signal activity can be used to understand regulation of transcription factor activity. To generalize the intended target to other relatable targets, this assay endpoint is annotated to the lyase intended target family, where the subfamily is fatty acid synthase.
A total of 1060 chemcials from the ToxCast library were tested in eight-point concentration-response experiments. Cell culture and cytotoxicity assays were conducted at Thermo Fisher Scientific's Custom Services facility (Madison, WI). A single lot of human HepaRG cells (Thermo Fisher Scientific, Frederick, MD) was used for the cell culture experiments. 96-well format collagen type I coated plates of human HepaRG cells were prepared using established methods. Briefly, cryopreserved HepaRG cells were thawed, plated at a density of approximately 100,000 cells/well in HepaRG Thaw, Plate, and General Purpose media (HPRG770, Thermo Fisher Scientific), and incubated for 48 hours. 0.5% DMSO was selected as vehicle control to balance the requisite need of DMSO in HepaRG cultures to maintain differentiation (for example, baseline metabolism, proportions of hepatocytes vs. cholangiocytes), while enabling further hepatic receptor pathway activation (for example, PXR and CAR) in response to chemical exposure. 48 hours after plating, the culture medium was replaced with HepaRG Serum-Free Incudtion Media. Cells were exposed to each test chemical in duplicate and maintained in CO2 incubators for another 48 hours. Chemical plates were thawed to room temperature and 200x concentrations of treatment groups were prepared. 8-point conentration-reponse curves were made with the highest exposure at 100 uM, followed by half-log dilutions, all in 0.5% DMSO. Each test plate contained variouse controls, induction positive controls (1mM phenobarbital), cytotoxicity positive controls ([…] aflatoxin B1), vehicle controls (0.5% DMSO), and total lysis controls (0.5% DMSO). Cell morphology images were taken using an Essen IncuCyte FLR automated microscope, with six 96-well plates imaged in about 24 minutes. Images were captured and exported and JPEG files. Spent culture media was transfered to black-well plates for the LDH assay, and remaining media was sorted at -80 C for later use. Cells were treated with RLT buffer and frozen until shipped for gene expression analysis. Total RNA was isolated from the cell suspension in 75 uL of Buffer RLT (Qiagen, Germantown, MD 20874) by Quintiles/Expression Analysis (Durham, NC) using a custom isolation procedure. Total RNA from each plate well was transferred to a preamplification plate. Fluidigm's 96.96 Dynamic ArrayTM (Fluidigm, Amsterdam, the Netherlands) technology was used for gene expression analyses by quantitative reverse transcription polymerase chain reaction (qRT-PCR, performed by Quintiles/Expression Analysis, Durham, NC)89. Standard TaqManTM Assays (Applied Biosystems/ThermoFisher Scientific, Foster City, CA) were used to assess the expression of 93 genes selected based on their selectivity and sensitivity to important hepatic receptors known to be modulated by environmental chemicals; importance in human hepatocyte functionality; and hepatotoxicity. […]
Take `Cc1ccc(S(=O)(=O)NC(=O)NN2CCCCCC2)cc1`: the result was inactive.

Consider `c1ccc2c(c1)-c1cccc3c1c-2cc1ccccc13`, for which the half-maximal activity concentration (AC50) was 13.7 µM (active).

Regarding `O=C(O)[C@H](O)[C@@H](O)C(=O)O`, the molecule was classed as inactive.

Take `CCCCCCCC1CCC(=O)O1` (stereo not given): the call was inactive.

In the case of `O=C(O)c1ccc2c(c1)nc(C(=O)NC1CCN(C3CC3)CC1)n2Cc1cc(-c2ccc(Cl)s2)on1`, the call was inactive.

In the case of `CCCCOC(=O)c1ccccc1`, the molecule was called inactive.

In the case of `O=C(NO)C1(NS(=O)(=O)c2ccc(Oc3ccc(F)cc3)cc2)CCOCC1`, the concentration at half-maximal activity (AC50) is 50 µM (active).

In the case of `NC(=O)N1c2ccccc2C=Cc2ccccc21`, the result was inactive.

With `Cn1c(=O)c2[nH]cnc2n(C)c1=O`, the outcome was inactive.

As for `CCCCN1C(=O)[C@@H]([C@H](O)C2CCCCC2)NC(=O)C12CCN(Cc1ccc(Oc3ccc(C(=O)O)cc3)cc1)CC2`, the AC50 is 1.32 µM (active).

With `OC(Cn1cncn1)(Cn1cncn1)c1ccc(F)cc1F`, the outcome was inactive.

For `C=CCc1cc(S(=O)(=O)c2ccc(O)c(CC=C)c2)ccc1O`, the concentration at half-maximal activity (AC50) is 81.4 µM (active).

`C[C@]12C=CC(=O)C=C1CC[C@H]1[C@@H]3C[C@@H](O)[C@](O)(C(=O)CO)[C@@]3(C)C[C@H](O)[C@@]12F`: the molecule was classed as inactive.

As for `CC(C)CC(C)O` (stereo not given), the molecule was called inactive.

Turning to `Cc1nccn1-c1ccc(Sc2cccc(C3(C(N)=O)CCOCC3)c2)cc1`, the AC50 was 9.48 µM (active).

Regarding `Cc1ncc([C@@H](CCCCCCc2ccc3c(n2)NCCC3)CC(=O)O)cn1`, the molecule was classed as inactive.

Take `OCc1ccccc1`: the molecule was called inactive.

As for `CCCCCCCCN(C)C`, the molecule was called inactive.

`CCCc1ccccc1`: the call was inactive.

For `OC[C@H]1O[C@@H]2O[C@H]3[C@H](O)[C@@H](O)[C@@H](O[C@H]4[C@H](O)[C@@H](O)[C@@H](O[C@H]5[C@H](O)[C@@H](O)[C@@H](O[C@H]6[C@H](O)[C@@H](O)[C@@H](O[C@H]7[C@H](O)[C@@H](O)[C@@H](O[C@H]1[C@H](O)[C@H]2O)O[C@@H]7CO)O[C@@H]6CO)O[C@@H]5CO)O[C@@H]4CO)O[C@@H]3CO`, the result was inactive.

Regarding `CCc1cccc(CC)c1N`, the molecule was classed as inactive.

For `CCCC(CCC)C(=O)O`, the outcome was inactive.

Regarding `NC(=O)NN=Cc1ccc([N+](=O)[O-])o1`, the half-maximal activity concentration (AC50) was 50 µM (active).

On to `CC(C)C(=O)Nc1ccc([N+](=O)[O-])c(C(F)(F)F)c1`, for which the AC50 is 37 µM (active).

As to `OC(CCl)CCl`, the call was inactive.

Take `CC(C)CCCCCCOC(=O)C1CCCCC1C(=O)OCCCCCCC(C)C` (stereo not given): the molecule was called inactive.

In the case of `O=C(O)c1cccc(C[C@@H]2COc3ccc(OCc4nc5cc(F)ccc5s4)cc3[C@@H]2O)c1`, the AC50 was 85.5 µM (active).

On to `CNC(C)=O`, for which the result was inactive.

Consider `OCC(CO)(CO)CO`, for which the outcome was inactive.

For the molecule `COc1cc2c(c(OC)c1OC)-c1ccc(OC)c(=O)cc1[C@@H](NC(C)=O)CC2`, the AC50 was 0.0575 µM (active).

`CCOC(N)=O`: the outcome was inactive.

With `CC1(C)C(=O)N(Cl)C(=O)N1Cl`, the molecule was called inactive.

Consider `OC[C@H]1O[C@@](CO)(O[C@H]2O[C@H](CO)[C@@H](O)[C@H](O)[C@H]2O)[C@@H](O)[C@@H]1O`, for which the molecule was classed as inactive.

Consider `Nc1ccn([C@@H]2O[C@H](CO)[C@@H](O)[C@@H]2O)c(=O)n1`, for which the call was inactive.

Take `CC[C@H](C)C(=O)O[C@H]1C[C@H](O)C=C2C=C[C@H](C)[C@H](CC[C@@H](O)C[C@@H](O)CC(=O)O)[C@H]21`: the concentration at half-maximal activity (AC50) was 3.08 µM (active).

Turning to `NNC(=O)c1ccncc1`, the call was inactive.

For the molecule `CC(=O)c1ccccc1`, the molecule was called inactive.

As for `CCCCCCCCCCCCCCCCOS(=O)(=O)O`, the outcome was inactive.

In the case of `O=S1(=O)CCCO1`, the result was inactive.

Take `COS(C)(=O)=O`: the result was inactive.
